Measured values published in PubChem BioAssay (Tox21).
Records with an inconclusive call do not appear. A call without a number means that no potency is given here. Active and inactive are the calls of the source. Calls follow the shape of the dose curve; as a rule, active = well fitted cell-killing curve with a large enough effect in the repeat runs; inconclusive = weak or mixed curves; inactive = flat fitted curve, though single readings scatter.

Experiment: qHTS RealTime-Glo MT Cell Viability Assay in HepG2 cells - 8 hour (AID 1224873); also: nearly all actives have a fitted effect of over 55% in size
Conditions: RealTime-Glo luminescence; series mostly up to 76.8 µM
From the text: National Center for Advancing Translational Sciences [NCATS]
NIH Chemical Genomics Center [NCGC]
U.S. Environmental Protection Agency [EPA]
National Institutes of Environmental Health Sciences [NIEHS]
National Toxicology Program [NTP]
U.S. Food and Drug Administration [FDA]
Measure of cell viability is critical in the cell-base assay. Analysis of cell viability is necessary for the characterization of cell responses to cytotoxic drugs and environmental stress. A RealTime-Glo MT Cell Viability Assay to monitor cell viability in real time of continues cell culture during 40 hours of compound treatment was used to screen Tox21 10K library compounds in HepG2 cells. The RealTime-Glo MT Cell Viability Assay is a nonlytic, homogeneous, bioluminescent method to measure cell viability in real time using a simple, plate-based method. The assay involves adding NanoLuc luciferase and a cell-permeant prosubstrate to cells in culture. Viable cells reduce the proprietary prosubstrate to generate a substrate for NanoLuc luciferase. This substrate diffuses from cells into the surrounding culture medium, where it is rapidly used by the NanoLuc Enzyme to produce a luminescent signal. The signal correlates with the number of viable cells, making the assay well suited for cytotoxicity studies.
Tox21 Assay Protocol Summary:
The mixture of HepG2 cell suspension and reagents were dispensed at 600cells/6 ul/well in 1536-well tissue culture treated black solid bottom plates using a Multidrop dispenser. After the assay plates were incubated at a 37 C/5% CO2 incubator for 5 hours, 23 nL of compounds dissolved in DMSO, positive and negative controls was transferred to the assay plate by a pintool work station. The plates were incubated at 37 C for 40 hours. The luminescence intensity were measured at 0h, 8h, 16h, 24h, 32h and 40h time points using ViewLux plate reader during compound treatment.
Potency is read from the fitted curve at half-maximal effect.

Row | Compound | Potency
1 | Cc1oc(-c2ccccc2)nc1CCOc1ccc(C[C@H](Nc2ccccc2C(=O)c2ccccc2)C(=O)O)cc1 | inactive
2 | ClC/C=C\CCl | inactive
3 | C(=C/c1ccccc1)/c1ccccc1 | inactive
4 | O=C(O)c1cccc(Cl)n1 | inactive
5 | c1ccc(Nc2cccc3ccccc23)cc1 | inactive
6 | CC(C)(c1cc(Br)c(OCCO)c(Br)c1)c1cc(Br)c(OCCO)c(Br)c1 | inactive
7 | CCCCCCCOC(=O)c1ccc(O)cc1 | inactive
8 | C=CCCCCCCC=C | inactive
9 | CC1=C(/C=C/C(C)=C/C=C/C(C)=C\C=O)C(C)(C)CCC1 | inactive
10 | CC1CCCCC1 | inactive
11 | CCCOc1sc(C(=O)N2CCC(c3cc(CN)ccc3F)CC2)c(C)c1Br | 31.8 µM (active)
12 | Cc1cccc(N(C)C)c1 | inactive
13 | CC(NCCC(c1ccccc1)c1ccccc1)c1ccccc1 (stereo not given) | 21.3 µM (active)
14 | CCc1cccc(C)c1 | inactive
15 | C/C=C/CO | inactive
16 | CCCSS/C(CCO)=C(\C)N(C=O)Cc1cnc(C)nc1N | inactive
17 | C#CC(O)CCC (stereo not given) | inactive
18 | Cc1cc(C)c(C=O)c(C)c1 | inactive
19 | COc1cccc(O)c1 | inactive
20 | COc1ccccc1C=O | inactive

Row | Compound | Potency
21 | C=CC(C)(CCC=C(C)C)OC(=O)/C=C/c1ccccc1 (stereo not given) | inactive
22 | CCCCN(C)C | inactive
23 | CCCCCCCCCCc1ccccc1 | inactive
24 | CN1[C@@H]2CC[C@@H]1CC(OC(=O)C(CO)c1ccccc1)C2 (stereo not given in full) | inactive
25 | CCO[Si](C)(C)OCC | inactive
26 | CCCC(C)CCC(C)=O (stereo not given) | inactive
27 | NC(=O)c1nc(-c2cccc(-c3cc(F)ccc3OCC(F)(F)C(F)(F)F)c2)n[nH]1 | inactive
28 | CC(CN(C)C)CN1c2ccccc2CCc2ccccc21 (stereo not given) | inactive
29 | CCCCCCCC/C=C\CCCCCCCC(=O)OCCOC(=O)CCCCCCC/C=C\CCCCCCCC | inactive
30 | c1ccc(Sc2ccccc2)cc1 | inactive
31 | Cc1c(-c2ccc(O)cc2)n(Cc2ccc(OCCN3CCCCCC3)cc2)c2ccc(O)cc12 | 23.9 µM (active)
32 | Clc1ccc(C(c2ccccc2Cl)C(Cl)Cl)cc1 (stereo not given) | inactive
33 | CN(C)CCCN1c2ccccc2CCc2ccccc21 | inactive
34 | C=CC(=C)CCC=C(C)C | inactive
35 | Cc1c(C)n(Cc2ccccc2)c2ccc(C(=O)OCCN(C)C)cc12 | inactive
36 | COCC(=O)O[C@]1(CCN(C)CCCc2nc3ccccc3[nH]2)CCc2cc(F)ccc2[C@@H]1C(C)C | 21.3 µM (active)
37 | [O]=[Zr] | inactive
38 | CC(C)(C)c1n[nH]c(=O)n(N)c1=O | inactive
39 | C=C(c1ccc(C(=O)O)cc1)c1cc2c(cc1C)C(C)(C)CCC2(C)C | inactive
40 | CC(C)=CCCC(C)O (stereo not given) | inactive
